Screening results deposited in PubChem BioAssay by National Center for Advancing Translational Sciences (NCATS).
Cruzain Triton: inhibitors of Trypanosoma cruzi cruzain with detergent. P25779. purified cruzain, Z-FR-AMC fluorescence, 0.01% Triton. Potency, µM, for inactives: max response, negative = inhibition, hits mostly inhibitors. 200,000 tested, 0.43% active. AID 1478;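 further: plate controls were neutral wells for no effect and buffer without enzyme for full effect; nearly all actives have a fitted effect of over 40% in size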
Target sequence (P25779 123-467 limits assumed): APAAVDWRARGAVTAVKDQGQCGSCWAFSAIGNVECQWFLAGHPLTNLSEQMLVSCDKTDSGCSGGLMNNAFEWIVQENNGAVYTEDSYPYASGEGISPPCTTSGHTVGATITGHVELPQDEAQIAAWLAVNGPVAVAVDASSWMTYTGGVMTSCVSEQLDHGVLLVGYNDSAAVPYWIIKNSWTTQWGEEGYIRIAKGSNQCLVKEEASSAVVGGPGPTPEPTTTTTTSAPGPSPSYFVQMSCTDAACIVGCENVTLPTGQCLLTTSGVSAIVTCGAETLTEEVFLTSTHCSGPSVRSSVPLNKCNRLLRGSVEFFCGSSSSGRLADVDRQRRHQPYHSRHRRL
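Enzyme 1.5 nM, Z-FR-AMC 2 uM, NaOAc 100 mM pH 5.5, DTT 5 mM, Triton X-100 0.01%; 15 min RT compound preincubation; kinetic ex360/em450, 60 s delta.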
Cruzain inh noDet: blocks cruzain activity in detergent-free assay; AID 1476; Potency, µM, without a hit: max response, negative = inhibition, hits mostly inhibitors; purified cruzain, Z-FR-AMC fluorescence, no detergent; 200,000 tested, 2.3% active;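 further: plate controls were enzyme without inhibitor for no effect and buffer without enzyme for full effect; nearly all actives have a fitted effect of over 40% in size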
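Purified cruzain at 1.5 nM, pre-incubated 15 min with compound at room temperature in 100 mM sodium acetate pH 5.5, 5 mM DTT, 0.00005% Triton X-100. Reaction started with 2 uM Z-FR-AMC; AMC fluorescence increase over 60 s gives rate.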
Starred values were filed as active, the others as inactive; ? = inconclusive. The list is not random: actives were taken first. Their share in the collection is about 2.5%. The call rests on the fitted dose curve; in most records, active means well fitted curve in the direction sought with a large enough effect; inconclusive means small, poorly fitted or top-dose-only effect, or another doubt; inactive means no such curve, though single readings can be large; an effect the other way counts as inactive or inconclusive. Potency means the concentration at half of the fitted maximal effect.

SMILES	Cruzain Triton	Cruzain inh noDet
Cc1ccc(CNc2nc(-c3ccco3)nn2S(=O)(=O)c2ccc3ccccc3c2)cc1	-3%	?
C=C(COC)C1=CCC(C(=O)OC)(C(=O)OC)[C@@H](C[N+](=O)[O-])c2ccccc21	3%	6%
Cc1ccc(CCNC(=O)c2sc3ncccc3c2-n2c(C)ccc2C)cc1	-8%	-2%
O=S(=O)(O)c1ccc(NN(c2c(O)ccc3ccccc23)S(=O)(=O)O)cc1	-13%	2%
COc1ccc(N(C)S(=O)(=O)c2cccc(C(=O)OCC(=O)Nc3sc4c(c3C#N)CCCCC4)c2)cc1	1%	13µM*
CC1CCN(S(=O)(=O)c2ccc(S(=O)(=O)NCc3ccccc3)cc2)CC1	4%	16µM*
O=C1c2ccccc2C(=O)C12OC2c1ccc(Cl)cc1 (configuration not stated)	-4%	3%
CN(C)CCNC(=O)c1cc2c(s1)-c1ccccc1OC2	?	10µM*
Cc1cccc(-n2ncc3c(Nc4ccc(Oc5ccc(Cl)cc5)cc4)ncnc32)c1	3%	25µM*
COc1ccc(-c2csc(NC(=O)c3cccc(S(=O)(=O)N4CCN(C)CC4)c3)n2)cc1	-3%	-5%
COc1ccc(NC(=O)Cn2c(=O)nc(-c3ccccc3)c3ccccc32)cc1OC	1%	14%
COc1ccccc1[C@H]1C(c2ccccc2)=NN(c2ccccc2)[C@@H]1CO	-26%	?
Cc1ccccc1NC(=O)COC(=O)/C=C/c1cccc(C(F)(F)F)c1	0%	25µM*
O=C(/C=C/c1ccc2c(c1)OCO2)Nc1nc2ccccc2s1	-1%	-11%
COc1ccc(-c2nnc(CSc3nc4ccccc4c(=O)n3C)o2)cc1OC	0%	?
COc1ccc(/C=C2\SC(=S)N(CC(=O)Nc3nnc(C)s3)C2=O)cc1	-14%	16µM*
Cc1cc(C)cc(NC(=O)C2CCN(S(=O)(=O)c3cccc(-c4noc(C)n4)c3)CC2)c1	1%	6%
Cc1ccc(/C=C(\NC(=O)c2ccccc2)C(=O)OCc2ccccc2)cc1	7.9µM*	?
COc1cc(NC(C)CCCN)c2ncccc2c1 (configuration not stated)	1%	-11%
N#Cc1cccc(NC(=O)CCNS(=O)(=O)c2ccc3c(c2)CCN3C(=O)C2CC2)c1	0%	-6%
CCc1nn(-c2ccccc2)c(N)c1C#N	2%	10%
Cc1cccc(NS(=O)(=O)c2ccc3c(c2)Cc2cc(S(=O)(=O)Nc4cccc(C)c4C)ccc2-3)c1C	1%	4µM*
Cc1nc(S/C(=C/c2ccc(-c3cccc(Cl)c3)o2)C(=O)O)n[nH]1	3%	25µM*
Cc1cc(C(=O)CN2C(=O)NC(c3ccccc3)(c3ccccc3)C2=O)c(C)n1Cc1ccccc1	-1%	10µM*
O=c1c2ccccc2nc(SCc2ccccc2)n1Cc1ccco1	-9%	-27%
SMILES	Cruzain Triton	Cruzain inh noDet
NCCCCCc1cnc[nH]1	-1%	-4%
Cc1ccc(C(=O)Cn2nnc3c(sc4nc5c(c(-c6ccccc6)c43)CCC5)c2=O)cc1	-3%	20µM*
CC(/C=N/NC(=O)c1cc(-c2ccc(Cl)cc2)nc2ccccc12)=C\c1ccco1	-2%	7.9µM*
O=C(Cc1coc2ccc3ccccc3c12)N1CCc2ccccc21	3%	13µM*
Cc1cc(=O)oc2cc(O)c(CN(C)CC(=O)O)cc12	-7%	2%
C[C@@H](CSC(=N)N)C(N)=O	2%	2%
COc1ccc(OC)c2c(=S)c3ccccc3[nH]c12	-16%	-6%
COc1cccc(NC(=O)CSc2nc3c([nH]c4ccccc43)c(=O)n2-c2cc(C)cc(C)c2)c1	1%	16µM*
CCc1nnc(NS(=O)(=O)c2ccc(NC(=S)Nc3ccc(F)cc3)cc2)s1	-4%	12%
COc1ccc(-c2oc3ncn4nc(Cc5ccccc5)nc4c3c2-c2ccc(OC)cc2)cc1	-10%	10µM*
Cc1nn(C(=O)c2cccc(F)c2)c(C)c1S(=O)(=O)N1CCCCCC1	-1%	-1%
CCc1ccccc1Nc1nc2ccccc2n2cnnc12	-6%	9%
CCc1cnc2c(c1SC(C(C)=O)C(=O)N(C)C)c(=O)n(C)c(=O)n2C (configuration not stated)	-17%	-11%
CS(=O)(=O)Nc1cccc(-c2cc(NCc3ccccc3)ncn2)c1	-3%	-1%
Nc1ncnc2c1nc(Sc1ccc(Cl)cc1)n2[C@H]1O[C@@H]2COP(=O)(O)O[C@H]2[C@@H]1O	-2%	-5%
COc1ccc(CNC(=O)CCc2c(C)c3cc4c(C)c(C)oc4cc3oc2=O)cc1OC	-1%	-4%
O=C(Nc1ccc(Cl)c(Cl)c1)Nc1nc(-c2ccccc2)cs1	-2%	10µM*
COc1ccc(-c2oc3ncn4nc(COc5ccc(C)cc5)nc4c3c2-c2ccc(OC)cc2)cc1	2%	7%
COc1ccc(-c2cnnc(N/N=C/c3ccc(OC)c(OC)c3)n2)cc1	-9%	5%
COCCCn1c(=N)c(C(=O)NCc2ccco2)cc2c(=O)n3cccc(C)c3nc21	-8%	-17%
O=C(COC(=O)Cc1c(F)cccc1Cl)NCCC1=CCCCC1	-3%	1%
COc1ccc2c(c1)C(=O)[C@H](OC(=O)NCc1ccc3c(c1)OCO3)[C@@H](c1ccc(OC)c(Br)c1)O2	-6%	-6%
O=C(CN1C(=O)COc2ccc(S(=O)(=O)N3CCOCC3)cc21)N1CCN(c2ccc(F)cc2)CC1	0%	23%
Nc1c(-c2cccs2)cnn1-c1nc(-c2ccc(F)cc2)cs1	6%	-21%
O=c1c2oc3ccccc3c2n(Cc2ccc(Cl)cc2)c(=O)n1Cc1ccco1	1%	20%
SMILES	Cruzain Triton	Cruzain inh noDet
Cn1nc(-c2ccccc2F)c2cc(C(=O)N3CCN(c4ccccc4F)CC3)sc21	-6%	17%
COc1ccc(NC(=O)c2c(NCc3ccc(C)o3)sc3c2CCCCC3)c(OC)c1	-8%	-4%
COc1cccc(NC(=O)CSc2nc(=O)[nH]c3c2CCCC3)c1	-2%	6%
Cc1ccc(-c2cnc(C3CC3)o2)cc1S(=O)(=O)Nc1ccc(F)cc1Cl	-6%	-14%
COc1ccc(S(=O)(=O)N2CCCCC2)cc1NS(=O)(=O)c1cc(Cl)ccc1Cl	-6%	20µM*
CCc1ccc(C(=O)COC(=O)CNC(=O)CNC(=O)Cc2ccccc2)cc1	3%	-12%
CCOc1ccccc1C(=O)Nc1ccc(S(=O)(=O)N(Cc2ccccc2)c2ccccc2)cc1	4%	28%
CCN(CC)CC(C)CNC(=O)c1cc(-c2ccc(Br)s2)nc2ccccc12 (configuration not stated)	-6%	9%
